# Experimental data taken from PubChem BioAssay (NCATS).
# Results filed as inconclusive are left out. Activity calls are given as the source filed them. Unless noted, calls come from the whole dose curve; as a rule, active = well fitted inhibition curve with a large enough effect; inconclusive = small, poorly fitted or top-dose-only effect; inactive = no such curve, though single readings can be large or run the other way.
# Assay: NS1 protein of Zika virus - qHTS assay to identify small molecule inhibitors in human HEK 293 cells (AID 1347053);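 note: plate controls were infected untreated cells for no effect and uninfected cells for full effect; nearly all actives have a fitted effect of over 55% in size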
# Conditions: HEK293 ZIKV MR766 infection, NS1 TR-FRET, 24 h; series mostly up to 46.1 µM; activity change, negative = inhibition: at the top concentration
# How it was run: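 HEK 293; 20 h pre-culture, 37 C/5% CO2; cpd 1 h pre-infection; ZIKV MR766, MOI = 0.5, 24 h, 37 C; TR-FRET NS1 readout (two anti-NS1 Abs); norm. to no-virus vs infected.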
row,Compound,"activity change, negative = inhibition"
1,Nc1ccc(Cl)cc1N,0.578% [at 92.8 µM] (inactive)
2,C#C[C@]1(O)C=C[C@@H]2[C@@H]3CCC4=CC(=O)CC[C@@H]4[C@H]3CC[C@@]21CC,4.82% (inactive)
3,COc1ccc(C(=O)c2c(C)n(CCN3CCOCC3)c3cc(I)ccc23)cc1,-10.7% (inactive)
4,CC(C)Oc1cccc(NC(=O)c2ccccc2C(F)(F)F)c1,9.47% [at 92.8 µM] (inactive)
5,O=[N+]([O-])c1c2ccccc2cc2ccccc12,-0.943% [at 92.8 µM] (inactive)
6,Nc1ccc([N+](=O)[O-])cc1,-0.439% [at 92.8 µM] (inactive)

# Assay: qHTS for Inhibitors of the Functional Ribonucleoprotein Complex (vRNP) of Lassa (LASV) Arenavirus: LASV Primary Screen - GLuc reporter signal (AID 1347082; calls by dose curve; tested in HEK293 reporter line; note: nearly all actives have a fitted effect of over 60% in size; note: potency is the fitted concentration of half-maximal effect; for activity change, negative = inhibition: % is set by controls: 0 for no effect and ±100 for the full control effect)
# Conditions: LASV minigenome vRNP, Gaussia luciferase reporter; series mostly up to 57.5 µM; activity change, negative = inhibition: at the top concentration
Compound,"activity change, negative = inhibition",Potency
C[C@@H]1CN(CC(=O)Nc2ccc3c(c2)Cc2cccc(-c4cc(=O)cc(N5CCOCC5)o4)c2S3)C[C@H](C)O1,-20.4% (inactive),
CC(C)C(=O)Nc1ncc(-c2cc(C(F)F)nn2-c2c(Cl)cccc2Cl)s1,-54.6% (inactive),
CCCCn1c(=O)n(Cc2ccccc2F)c(=O)c2[nH]c(Cc3ccc(NC(C)=O)cc3)nc21,-24.9% (inactive),
CO[C@H]1CCC(O[C@H]2C[C@H]([C@]3(C)CC[C@]4(C[C@H](O)[C@@H](C)[C@@H]([C@@H](C)C=C(C)C(=O)[C@H](C)C[C@H](C)C(=O)O)O4)O3)O[C@]3(O[C@@H]([C@H]4O[C@@](O)(CO)[C@H](C)C[C@H]4C)C[C@H]3C)[C@H]2C)O[C@H]1C (stereo partly specified),-38.8% (inactive),
c1cc(-c2cnn3cc(-c4ccc(OCCN5CCCCC5)cc4)cnc23)ccn1,,34.3 µM (active)
CC(=O)c1c(C)c2cnc(Nc3ccc(N4CCNCC4)cn3)nc2n(C2CCCC2)c1=O,-25.1% (inactive),
O=C(Nc1ccccc1-c1ccc(Cl)cc1)c1cccnc1Cl,-16.7% [at 115 µM] (inactive),
CCN(CC)CCCCNc1ncc2cc(-c3cc(OC)cc(OC)c3)c(NC(=O)NC(C)(C)C)nc2n1,-35.8% (inactive),
Cc1ccc(NC(=O)c2cccc(C(C)(C)C#N)c2)cc1Nc1ccc2ncn(C)c(=O)c2c1,-31.7% (inactive),
CCc1cc(Nc2nccc(-c3c(-c4ccc(OC)c(C(=O)Nc5c(F)cccc5F)c4)nc4ccccn34)n2)c(OC)cc1N1CCC(N2CCN(S(C)(=O)=O)CC2)CC1,-3.17% (inactive),
CN(C)CCCN=c1c2ccccc2n(C)c2[nH]c(=O)n(C)c(=O)c12,-64.8% (inactive),
O=S(=O)(c1ccc(Cl)cc1)c1ccc(Cl)cc1,-11.5% [at 115 µM] (inactive),
CC1(C)CC/C(=C/c2ccc(Cl)cc2)C1(O)Cn1cncn1 (stereo unspecified),-5.37% [at 115 µM] (inactive),
COC(C)(C)CCCC(C)C/C=C/C(C)=C/C(=O)OC(C)C (stereo unspecified),2.99% (inactive),
CCCCCC[C@H]1C(=O)O[C@H](C)[C@H](NC(=O)c2cccc(NC=O)c2O)C(=O)O[C@@H](C)[C@@H]1OC(=O)CC(C)C,,1.09 µM (active)
COc1cc2c(cc1O)CC[C@@H]1[C@@H]2CC[C@]2(C)[C@@H](O)CC[C@@H]12,-22.8% (inactive),
Cc1ccc(NC(=O)c2ccc(CN3CCN(C)CC3)cc2)cc1Nc1nc(-c2cccnc2)cs1,-31.3% (inactive),
Cc1cnc(-c2cnc(NCCNc3ccc(C#N)cn3)nc2-c2ccc(Cl)cc2Cl)[nH]1,-28.5% (inactive),

Compound,"activity change, negative = inhibition",Potency
Cc1cccc(-c2[nH]c(C(C)(C)C)nc2-c2ccc3nccnc3c2)n1,,9.68 µM (active)
Nc1cccc2c(N)cccc12,-27.2% [at 115 µM] (inactive),
CC(=O)N(C)C1(c2ccccc2)CCN(CCC[C@]2(c3ccc(Cl)c(Cl)c3)CCCN(C(=O)c3ccccc3)C2)CC1,-30.1% (inactive),
CCOc1ccc(Nc2nc(-c3c(C)nc4ccccn34)cs2)cc1,-44% (inactive),
O=C(Nc1cccnc1)N1CCC(Cc2cccc(Oc3ccc(C(F)(F)F)cn3)c2)CC1,,21.7 µM (active)
CN(C)CC=CC(=O)Nc1cc2c(Nc3ccc(F)c(Cl)c3)ncnc2cc1O[C@H]1CCOC1,,13.7 µM (active)
Cc1c(N)nc([C@H](CC(N)=O)NC[C@@H](N)C(N)=O)nc1C(=O)N[C@H](C(=O)N[C@@H](C)[C@H](O)[C@@H](C)C(=O)N[C@@H](C(=O)NCCc1nc(-c2nc(C(=O)NCCC[S+](C)C)cs2)cs1)[C@@H](C)O)C(O[C@H]1O[C@H](CO)[C@H](O)[C@@H](O)[C@@H]1O[C@H]1O[C@H](CO)[C@@H](O)[C@H](OC(N)=O)[C@H]1O)c1cnc[nH]1 (stereo partly specified),-18.2% (inactive),
Cc1cc([C@@H](C)Nc2ccccc2C(=O)O)c2nc(N3CCOCC3)cc(=O)n2c1,,39.5 µM (active)
CC(C)(C)c1ccc(O)c(O)c1,-27.8% [at 115 µM] (inactive),
Nc1ccc(Cl)cc1N,-16.8% [at 115 µM] (inactive),
C#C[C@]1(O)C=C[C@@H]2[C@@H]3CCC4=CC(=O)CC[C@@H]4[C@H]3CC[C@@]21CC,-4.82% (inactive),
COC(=O)c1c(Cl)c(Cl)c(C(=O)OC)c(Cl)c1Cl,6.11% [at 115 µM] (inactive),
CC(C)c1ccc2c(c1)c(SC(C)(C)C)c(CC(C)(C)C(=O)O)n2Cc1ccc(Cl)cc1,,12.2 µM (active)
[Cl][In]([Cl])[Cl],-21.5% [at 115 µM] (inactive),
CC1=C[C@@H]2[C@@H]([C@@H](O)C[C@@]3(C)[C@H]2C[C@@H](C)[C@]3(O)C(=O)CO)[C@@]2(C)Cc3cnn(-c4ccccc4)c3C=C12,-1.39% (inactive),
CC(C)Oc1cccc(NC(=O)c2ccccc2C(F)(F)F)c1,-34.1% [at 115 µM] (inactive),
O=[N+]([O-])c1c2ccccc2cc2ccccc12,14.5% [at 115 µM] (inactive),
